# Laboratory results: the supplement of paper PMC8728848
# About 410 targets per protein were measured; listed, in parts, are those with the strongest signals and a random draw of the rest.
# Columns and labels:
# Test in all cases: glycan array binding signal (z-score within array); higher = stronger binding
# Conditions in all cases: glycan notation: IUPAC condensed, linker removed
# [1] = system: Gal(b1-4)GlcNAc(b1-3)Gal(b1-4)[Fuc(a1-3)]GlcNAc(b1-3)Gal(b1-4)[Fuc(a1-3)]GlcNAc
# Procedure, shortened: (§1)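 From the Consortium for Functional Glycomics database, 3228 arrays were curated, keeping only those whose protein sequence was available. Binding is given as a within-array Z-score averaged across arrays sharing a protein sequence and across linkers. Negative Z-scores can be read as non-binding.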
# [2] = system: Gal(b1-4)GlcNAc(b1-3)GalNAc
# Procedure, shortened: as §1
# [3] = system: Gal(b1-4)GlcNAc(b1-3)[Fuc(a1-3)GlcNAc(b1-6)]Gal(b1-4)Glc
# Procedure, shortened: as §1
# [4] = system: Gal(b1-4)GlcNAc(b1-3)Gal(b1-4)GlcNAc(b1-3)Gal(b1-4)GlcNAc(b1-3)Gal(b1-4)GlcNAc(b1-3)Gal(b1-4)GlcNAc(b1-2)Man(a1-3)[Gal(b1-4)GlcNAc(b1-3)Gal(b1-4)GlcNAc(b1-3)Gal(b1-4)GlcNAc(b1-3)Gal(b1-4)GlcNAc(b1-3)Gal(b1-4)GlcNAc(b1-2)Man(a1-6)]Man(b1-4)GlcNAc(b1-4)[Fuc(a1-6)]GlcNAc
# Procedure, shortened: as §1
# [5] = system: Gal(b1-4)GlcNAc(b1-3)Gal(b1-4)GlcNAc(b1-3)GalNAc
# Procedure, shortened: as §1
# [6] = system: Gal(b1-4)GlcNAc(b1-3)Gal(b1-4)GlcNAc(b1-3)Gal(b1-4)GlcNAc(b1-3)Gal(b1-4)GlcNAc(b1-3)Gal(b1-4)GlcNAc(b1-3)Gal(b1-4)GlcNAc(b1-2)Man(a1-3)[Gal(b1-4)GlcNAc(b1-3)Gal(b1-4)GlcNAc(b1-3)Gal(b1-4)GlcNAc(b1-3)Gal(b1-4)GlcNAc(b1-3)Gal(b1-4)GlcNAc(b1-3)Gal(b1-4)GlcNAc(b1-2)Man(a1-6)]Man(b1-4)GlcNAc(b1-4)GlcNAc
# Procedure, shortened: as §1
# [7] = system: Gal3S(b1-4)GlcNAc
# Procedure, shortened: as §1
# [8] = system: Gal3S(b1-4)[Fuc(a1-3)]GlcNAc
# Procedure, shortened: as §1
# [9] = system: Gal(b1-4)GlcNAc(b1-3)Gal(b1-4)GlcNAc(b1-3)Gal(b1-4)GlcNAc
# Procedure, shortened: as §1
# [10] = system: Gal(b1-4)GlcNAc(b1-6)[Gal(b1-3)]GalNAc
# Procedure, shortened: as §1
# [11] = system: Gal(b1-4)GlcNAc(b1-3)Gal(b1-4)[Fuc(a1-3)GlcNAc(b1-6)]Gal(b1-4)Glc
# Procedure, shortened: as §1
# [12] = system: Gal3S(b1-3)[Fuc(a1-4)]GlcNAc
# Procedure, shortened: as §1
# [13] = system: Gal(b1-4)GlcNAc
# Procedure, shortened: as §1
# [14] = system: Gal3S(b1-3)GalNAc
# Procedure, shortened: as §1
# [15] = system: Gal3S(b1-4)[Fuc(a1-3)]Glc6S
# Procedure, shortened: as §1
# [16] = system: Gal(b1-4)GlcNAc(b1-3)Gal(b1-4)GlcNAc
# Procedure, shortened: as §1
# [17] = system: Gal(b1-4)Glc
# Procedure, shortened: as §1
# [18] = system: Gal3S(b1-4)Glc
# Procedure, shortened: as §1
# [19] = system: Gal(b1-6)Gal
# Procedure, shortened: as §1
# [20] = system: Gal3S(b1-3)GlcNAc
# Procedure, shortened: as §1
substance,measurement,setting,value
Epa22,glycan array binding signal (z-score),[1],-0.575
same,glycan array binding signal (z-score),[2],-0.621
same,glycan array binding signal (z-score),[3],-0.173
AgI/II Vhelical-GFP (Streptococcus mutans),glycan array binding signal (z-score),[4],-0.113
same,glycan array binding signal (z-score),[5],6.41
AgI/IIC123-GFP (Streptococcus mutans),glycan array binding signal (z-score),[4],5
same,glycan array binding signal (z-score),[6],1.82
same,glycan array binding signal (z-score),[3],0.19
same,glycan array binding signal (z-score),[7],-0.345
same,glycan array binding signal (z-score),[8],0.852
"GspB (Streptococcus gordonii), Q939N5",glycan array binding signal (z-score),[9],-0.783
same,glycan array binding signal (z-score),[10],-0.739
"SiiE (Salmonella typhimurium), A0A0H3NVH0",glycan array binding signal (z-score),[9],0.446
same,glycan array binding signal (z-score),[11],-0.187
same,glycan array binding signal (z-score),[12],-0.012
"SpGH101 (Streptococcus pneumoniae), Q8DR60",glycan array binding signal (z-score),[13],-0.157
same,glycan array binding signal (z-score),[14],5.02
same,glycan array binding signal (z-score),[15],0.164
"BambL (Burhholderia ambifaria), Q0B4G1",glycan array binding signal (z-score),[16],-0.314
same,glycan array binding signal (z-score),[12],0.713
LcI (Legionella pneumophila),glycan array binding signal (z-score),[17],0.081
same,glycan array binding signal (z-score),[18],3.4
"Wza (Escherichia coli), P0A930",glycan array binding signal (z-score),[9],2.94
same,glycan array binding signal (z-score),[19],-0.876
same,glycan array binding signal (z-score),[20],0.986
